High-throughput results: PubChem, National Center for Advancing Translational Sciences (NCATS)
Sampled rows, rich in hits. Any-hit rate of the full collection: about 10%.
G9a block – blocks human histone lysine methyltransferase G9a | Q96KQ7 | G9a H3K9 monomethylation, AlphaScreen, 2 h | Potency, µM (doses to about 102 µM), inactives show at the top dose activity, negative = inhibition, most hits filed as inhibitors | 8.8% of 350,000 active | AID 504332; further: potency means the concentration at half of the fitted maximal effect; nearly all actives have a fitted effect of over 75% in size
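Enzyme 20 nM + cpd, 15 min RT; add b-H3K9 pep 500 nM / SAM 20 uM; 2 h RT; anti-H3K9me1 Ab 0.5 ug/mL + SA donor / anti-rabbit acceptor beads 20 ug/mL each, 10 min; AlphaScreen read.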
MmCpn inh – blocks the Methanococcus maripaludis chaperonin Mm-Cpn | purified Mm-Cpn ATPase, ADP Transcreener TR-FRET | Potency, µM (top dose mostly 76.9 µM), inactives show at the highest dose activity, negative = inhibition, actives largely listed as inhibitors | 0.031% of 330,000 active | AID 504842; further: potency means the concentration at half of the fitted maximal effect; nearly all actives have a fitted effect of over 80% in size
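Measured: ADP formation by purified Mm-CPN. Conditions: 25 nM protein, 10 uM ATP, Tris pH 7.4 with Mg2+, K+ and DTT, 37°C for 30 min. Detection: Transcreener HTRF after 30 min at room temperature.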
PLK1 PBD block – PLK1 (human) polo-box domain binding inhibition; P53350; Plk1 PBD binding of FITC phosphopeptide, fluorescence polarization; Potency, µM, inactives show max response, negative = inhibition, hits mostly inhibitors; 2.8% of 360,000 active; AID 720504; further: potency means the concentration at half of the fitted maximal effect; series mostly up to about 57 µM; nearly all actives have a fitted effect of over 65% in size
Target sequence (P53350 whole entry, looked up, the tested form may be a part): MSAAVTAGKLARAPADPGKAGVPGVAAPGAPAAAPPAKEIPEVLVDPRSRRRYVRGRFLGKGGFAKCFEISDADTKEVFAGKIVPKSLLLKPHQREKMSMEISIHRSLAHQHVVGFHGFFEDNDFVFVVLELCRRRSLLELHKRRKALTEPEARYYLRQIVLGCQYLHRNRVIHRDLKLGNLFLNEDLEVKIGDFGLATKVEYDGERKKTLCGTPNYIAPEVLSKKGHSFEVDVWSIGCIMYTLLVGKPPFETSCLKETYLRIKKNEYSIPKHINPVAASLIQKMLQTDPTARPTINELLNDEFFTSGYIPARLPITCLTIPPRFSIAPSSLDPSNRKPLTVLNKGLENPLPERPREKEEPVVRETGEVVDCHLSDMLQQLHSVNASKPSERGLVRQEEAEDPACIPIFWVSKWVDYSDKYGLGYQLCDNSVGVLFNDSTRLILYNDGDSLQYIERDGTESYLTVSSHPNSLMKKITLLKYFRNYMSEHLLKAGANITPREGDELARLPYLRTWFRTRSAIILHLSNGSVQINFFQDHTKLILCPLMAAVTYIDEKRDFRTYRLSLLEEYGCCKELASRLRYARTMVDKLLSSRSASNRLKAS
Sfp PPTase inh – blocks B. subtilis Sfp PPTase activity | Biochemical Sfp PPTase activity, qHTS | Potency, µM, for the others: largest response in the series, negative = inhibition, actives largely listed as inhibitors | 3.5% of 310,000 active;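 further: the enzyme is Sfp with the accession as filed and its product quenches rhodamine fluorescence; potency means the concentration at half of the fitted maximal effect; 0% = enzyme reaction without inhibitor and -100% = no enzyme wells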
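Compounds were incubated with enzyme (final 15 nM) for 15 min at room temperature before substrate addition started the reaction. Fluorescence at 525 nm excitation, 598 nm emission was recorded immediately and after 30 minutes.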
CCT modulator – changes cytosolic chaperonin activity | 0.3% of 360,000 active | AID 651819 | activity change, % (no concentration beside the values), hits read low | purified chaperonin ATPase assay, HTRF ADP detection, 30 min; in the data active means activity change below about -30%
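TRiC (40 or 20 nM final, by batch activity) in 30 mM Tris pH 7.4, 100 mM KCl, 5 mM MgCl2, 1 mM DTT was treated with compound at 76 uM single dose, then 10 uM ATP, 30 min at 37 °C. ADP was read by HTRF Transcreener.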
VDR inhibitor – vitamin D3 receptor (human) inhibition; Potency, µM, for inactives: max response, negative = inhibition, hits mostly inhibitors; 0.93% of 400,000 active; P11473; AID 504847; VDR-SRC2-3 peptide fluorescence polarization, 2 h; further: potency means the concentration at half of the fitted maximal effect
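The screen uses fluorescence polarization to detect compounds that interfere with recruitment of the SRC2-3 coactivator peptide to VDR; plates are read after 2 h at room temperature.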
* hit, by the source's call; ! = not confirmed by another sample; [ ] = another dose, or the depositor's remark. Unless noted, the call rests on the fitted dose curve; in most records, active means well fitted curve in the direction sought with a large enough effect; inconclusive means small, poorly fitted or top-dose-only effect, or another doubt; inactive means no such curve, though single readings can be large; an effect the other way counts as inactive or inconclusive. Unless noted, on the % scale 0 is the no-effect control and ±100 the full control effect.

`COC(=O)c1ccccc1NC(=O)c1c(NC(=O)c2ccco2)sc2c1CCC(C(C)(C)C)C2` (stereo not drawn) gave G9a block -30%[59 µM] and VDR inhibitor 8%.
O=C(COc1ccccc1F)OCc1cc(=O)n2nc(-c3cccs3)sc2n1 was read as G9a block 32%[59 µM] and VDR inhibitor -1%.
Cn1c(/C=C/c2ccc(Br)cc2)c([N+](=O)[O-])c(=O)n(C)c1=O was read as G9a block -5%, MmCpn inh 4%, PLK1 PBD block -7%, Sfp PPTase inh -14%, CCT modulator 1 and VDR inhibitor 50µM*.
For O=C1CC2(CCCC2)CC(=O)N1CCCCNC[C@H]1COc2ccccc2O1 the results were Sfp PPTase inh 9% and VDR inhibitor 6%.
For Cc1ccc(C(=O)C(NC(=O)c2ccco2)Nc2sc3c(c2C(N)=O)CCCC3)cc1 (stereo not drawn) the results were G9a block 13µM*, MmCpn inh -2% and Sfp PPTase inh 79µM*.
`CCc1nn2c(=O)cc(COC(=O)c3cccc(NC(=O)COc4ccccc4F)c3)nc2s1` gave G9a block 1%[59 µM] and VDR inhibitor 9%.
`Cc1ccc(-c2csc(NC(=O)CSc3nc(C)cc(=O)[nH]3)n2)cc1` gave G9a block 45µM*, MmCpn inh -1%, PLK1 PBD block inconclusive, Sfp PPTase inh -1%, CCT modulator 1 and VDR inhibitor inconclusive.
Screening CCN(CC)c1ccc(NC(=O)c2cccc(C)c2OC)c(C)c1 returned G9a block 3.5µM*, MmCpn inh -3%, PLK1 PBD block 0%, Sfp PPTase inh -29%, CCT modulator 1 and VDR inhibitor 9%.
CCCCCCC=C1CCC(CN2CCCC2)C1=O (stereo not drawn) was read as PLK1 PBD block 3.4µM* and CCT modulator -1.
For CC1=CC(C)(C)NC(=S)N1c1cccc2cc(S(=O)(=O)O)ccc12 the results were G9a block 25µM*, MmCpn inh 0%, PLK1 PBD block 27µM*, Sfp PPTase inh 20µM*, CCT modulator 0 and VDR inhibitor -25%.
Cc1ccc2c(=O)c(C(=O)c3ccc(F)cc3)cn(CC(=O)NCc3ccccc3Cl)c2n1 was read as G9a block -9%[59 µM] and VDR inhibitor 6%.
`COc1ccccc1CNc1nc(-c2ccco2)nn1C(=O)c1ccccc1[N+](=O)[O-]` gave G9a block 11µM* and VDR inhibitor 12%.
For CC(C)COc1ccc(C(=O)N2CCCCC2CCN2CCCCC2)cc1 (stereo not drawn) the results were G9a block -5%[59 µM] and VDR inhibitor 0%.
`C=CCNC(=S)Nc1ccccc1` gave G9a block 5%[59 µM], MmCpn inh 4%, PLK1 PBD block -7%, Sfp PPTase inh -8%, CCT modulator 1 and VDR inhibitor -1%.
For COc1ccc(Cn2nnnc2C(c2cc3cc(C)ccc3[nH]c2=O)N2CCN(C)CC2)cc1 (stereo not drawn) the results were G9a block -12%, MmCpn inh -1%, PLK1 PBD block -8%, Sfp PPTase inh 1%, CCT modulator -3 and VDR inhibitor -3%.
For COc1ccc(-n2nnnc2SC(C)C(N)=O)cc1 (stereo not drawn) the results were G9a block 8%, MmCpn inh 1%, PLK1 PBD block -5%, Sfp PPTase inh -1%, CCT modulator 2 and VDR inhibitor -2%.
`NC1=NCC2c3ccccc3Cc3ccccc3N12` (stereo not drawn) gave G9a block 43%[59 µM], Sfp PPTase inh 20% and VDR inhibitor 9%.
Screening COc1ccc(S(=O)(=O)N2CCN(Cc3ccccc3)CC2)cc1 returned G9a block 0%[59 µM], MmCpn inh -2%, PLK1 PBD block -5%, Sfp PPTase inh -1%, CCT modulator 1 and VDR inhibitor -3%.
`Cc1ccc(C)c(-n2nnnc2SCC(=O)c2ccc3c(c2)NC(=O)CO3)c1` gave G9a block 50µM*, MmCpn inh -22%, PLK1 PBD block -6%, Sfp PPTase inh -4%, CCT modulator -2 and VDR inhibitor 13%.
`CS(=O)(=O)Nc1cccc(-c2nc(NCc3cccs3)c3ccccc3n2)c1` gave Sfp PPTase inh inconclusive and VDR inhibitor -17%.
Screening N#C/C(=C\c1ccc(O)c(O)c1)C(=O)Nc1ccccc1 returned G9a block 7.1µM*, MmCpn inh -7%, PLK1 PBD block 5%, Sfp PPTase inh -17%, CCT modulator -2 and VDR inhibitor 13µM*!.
`Cn1c(SCc2ccc(F)cc2)nc2ccc(C(=O)NCc3cccc(Cl)c3)cc21` gave G9a block -33%[59 µM] and VDR inhibitor 0%.
For COC1(OC)C(=N/O)/C(=N\O)CCC1O (stereo not drawn) the results were G9a block 11µM*, MmCpn inh 0%, PLK1 PBD block -8%, Sfp PPTase inh -7%, CCT modulator -3 and VDR inhibitor -9%.
Screening Clc1ccccc1-c1nnc2sc(-c3ccncc3)nn12 returned G9a block inconclusive, MmCpn inh -3%, PLK1 PBD block 27µM*, Sfp PPTase inh -5%, CCT modulator 0 and VDR inhibitor inconclusive.
`CCCC(=O)NC(c1ccccc1)c1c(O)ccc2ccccc12` (stereo not drawn) gave G9a block 38%, MmCpn inh 0%, PLK1 PBD block -17%, Sfp PPTase inh -6%, CCT modulator 1 and VDR inhibitor -19%.
CC1CCCCN1S(=O)(=O)c1ccc2[nH]c(=O)cc(C(=O)NCCc3ccc(Cl)cc3)c2c1 (stereo not drawn) was read as G9a block 5%[59 µM] and VDR inhibitor 18%.
Screening NNc1nc(-c2ccccc2)cs1 returned G9a block 22µM*, MmCpn inh inconclusive, PLK1 PBD block -10%, Sfp PPTase inh -12%, CCT modulator -17 and VDR inhibitor 10%.
Screening COc1cc(-c2ccno2)ccc1S(=O)(=O)N1CCN(c2ccc(C(C)=O)cc2)CC1 returned G9a block -2%[59 µM] and VDR inhibitor 5%.
For Cn1cc(C(=O)NCc2ccccc2)c(=O)c2cc(S(=O)(=O)N3CCOCC3)ccc21 the results were G9a block 2%[59 µM] and VDR inhibitor 8%.
Screening CC(C)c1nnc(SCC(=O)NCCC2=CCCCC2)n1N returned G9a block 8.9µM*, MmCpn inh 0%, PLK1 PBD block 11µM*, Sfp PPTase inh inconclusive, CCT modulator -1 and VDR inhibitor 89µM*.
Cc1cc(O)c(CN(C)C)c2c1C(=O)/C(=C/c1ccco1)O2 was read as G9a block 6.3µM*, MmCpn inh -2%, PLK1 PBD block -20%, Sfp PPTase inh -27%, CCT modulator 1 and VDR inhibitor -22%.
`CC1CCN(c2ccc(C(=O)O)cc2N)CC1` gave G9a block 79µM*, MmCpn inh -1%, PLK1 PBD block -8%, Sfp PPTase inh 10%, CCT modulator 0 and VDR inhibitor -3%.
